Source: PubChem BioAssay (National Center for Advancing Translational Sciences (NCATS))
Rows were chosen to be rich in hits. Some 0.41% of all compounds tested hit in one or more screens of this group.
N370S GC mod: N370S glucocerebrosidase modulation, Gaucher chaperone candidate; P04062; actives 0.092% (n = 330,000); N370S GC spleen homogenate, 4MU-glucoside fluorescence; Potency, µM (doses to about 59.4 µM), for inactives: at the top dose activity change, negative = inhibition, actives largely listed as inhibitors; AID 2101;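 also: potency is read from the fitted curve at half-maximal effect; 0% = full enzyme activity and -100% = no enzyme basal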
GLA inh pH 4.5: inhibitors of human alpha-galactosidase A at pH 4.5 | P06280 | purified enzyme, 4-MU-alpha-Gal fluorescence, pH 4.5 | activity change, negative = inhibition, % at 105 µM | 230,000 tested, under 10 active;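 also: 0% = full activity with enzyme and -100% = basal without enzyme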
Target sequence (P06280 whole entry, looked up): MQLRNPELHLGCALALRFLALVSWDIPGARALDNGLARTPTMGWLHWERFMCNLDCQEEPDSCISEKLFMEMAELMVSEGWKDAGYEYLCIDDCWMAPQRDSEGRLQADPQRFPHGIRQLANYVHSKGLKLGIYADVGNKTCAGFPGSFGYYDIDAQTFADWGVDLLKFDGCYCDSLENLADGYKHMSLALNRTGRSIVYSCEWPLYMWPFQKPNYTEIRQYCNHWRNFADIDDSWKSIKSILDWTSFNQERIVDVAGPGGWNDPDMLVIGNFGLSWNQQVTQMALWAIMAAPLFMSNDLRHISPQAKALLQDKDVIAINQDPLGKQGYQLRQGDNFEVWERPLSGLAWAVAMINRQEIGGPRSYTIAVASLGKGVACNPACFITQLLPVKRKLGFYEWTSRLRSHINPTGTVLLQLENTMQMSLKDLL
GAA glycogen: inhibitors or activators of human alpha-glucosidase glycogen cleavage | P10253 | recombinant GAA, glycogen substrate, Amplex Red glucose oxidase fluorescence | Potency, µM (highest dose often 76.4 µM), without a hit: at the highest dose activity change, negative = inhibition, actives largely listed as inhibitors | actives 0.38% (n = 300,000) | AID 2100;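 also: potency is read from the fitted curve at half-maximal effect; 0% = full enzyme reaction and -100% = no-enzyme basal signal; the screen sought inhibitors and activators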
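Natural-substrate format: glycogen cleavage by 4 nM human enzyme, glucose read by Amplex Red coupling (Ex 573, Em 610 nm). Normalized to enzyme and no-enzyme controls.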
GAA inh: inhibitors of human lysosomal alpha-glucosidase. actives 0.005% (n = 200,000). Potency, µM (top dose mostly 76.9 µM), without a hit: at the top dose activity change, negative = inhibition, actives largely listed as inhibitors. P10253. AID 1466. purified human GAA, 4-MU-alpha-glucoside fluorescence;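 also: potency is read from the fitted curve at half-maximal effect; plate controls were uninhibited enzyme wells for no effect and no-enzyme background for full effect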
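Human enzyme at 4 nM with 400 uM 4-methylumbelliferyl-alpha-D-pyranoside, citrate/phosphate buffer pH 5.0, 0.005% Tween-20, 20 min at room temperature. Compounds up to 77 uM. 4-MU fluorescence (Ex 365/Em 440) read after NaOH/glycine stop; AC50 from Hill fit.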
aGlu spleen mod: inhibitors or activators of human alpha-glucosidase in spleen homogenate; human spleen homogenate, 4-MU-alpha-glucoside fluorescence; actives 0.006% (n = 240,000); Potency, µM (titrated, usually from 79.9 µM), without a hit: top-dose activity change, negative = inhibition, hits mostly inhibitors;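 also: potency is read from the fitted curve at half-maximal effect; 0% = enzyme with vehicle and -100% = no enzyme basal signal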
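Compounds were titrated against alpha-glucosidase in spleen homogenate at pH 5.0, with 1 mM 4-methylumbelliferyl substrate for 40 min at 37 C. Reactions were quenched with pH 10 NaOH/glycine and fluorescence measured.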
aGal spleen mod: inhibits or activates alpha-galactosidase in human spleen homogenate | P06280 | human spleen homogenate, 4MU-alpha-Gal fluorescence, 40 min | Potency, µM (top dose mostly 80 µM), inactives show at the highest dose activity change, negative = inhibition, usual class: inhibitors | actives 0.008% (n = 240,000) | AID 2107;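 also: potency is read from the fitted curve at half-maximal effect; 0% = enzyme with vehicle and -100% = no enzyme basal signal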
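Human spleen homogenate (1 ug) as enzyme source, 4-methylumbelliferyl-alpha-D-galactopyranoside 1 mM final, citrate/phosphate pH 5.0 with 0.01% Tween-20. Compounds 40 min at 37C, NaOH/glycine stop; fluorescence Ex 365/Em 440, Hill-fit AC50.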
The depositor's hits bear a star; ? = inconclusive; · = no result given; [ ] = another dose, or the depositor's remark. Calls follow the shape of the dose curve; as a rule, active = well fitted curve in the direction sought with a large enough effect; inconclusive = small, poorly fitted or top-dose-only effect, or another doubt; inactive = no such curve, though single readings can be large; an effect the other way counts as inactive or inconclusive.

SMILES | N370S GC mod | GLA inh pH 4.5 | GAA glycogen | GAA inh | aGlu spleen mod | aGal spleen mod
Cc1c(C(=O)O)c2cc(O)ccc2n1-c1ccccc1 | -4% | 5 | 25µM* | -3% | -6% | -21%
COc1ccc(C(=O)/C=C/Nc2c(C)n(C)n(-c3ccccc3)c2=O)cc1OC | 3% | 9 | 3.1µM* | ? | 2% | 5%
Fc1ccc(Nc2c(-c3c[nH]c4ccccc34)nc3ccccn23)cc1 | · | · | 14µM* | · | · | ·
O=C(O)c1cccc(-c2ccc(/C=N/Nc3nn[nH]n3)o2)c1 | -2% | -21 | 1.8µM* | -8% | -8% | 1%
COc1ccc(CC(=O)NCc2nnc(SCC(=O)c3ccc(OC)cc3)n2C)cc1 | -6% | -4 | -5% | 9% | -9% | 0%
CC1Sc2ccc(S(=O)(=O)CCC(=O)Nc3cc(F)ccc3F)cc2NC1=O (configuration not stated) | 10µM* | · | · | · | · | ·
Cc1cc(O)c(C(C)C)cc1N=C1CSC(=O)N1 | 2% | -6 | 18µM* | 5% | 8% | 5%
O=c1c2ccccc2[nH]c2ccc(O)cc12 | -7% | · | 20µM* | · | · | ·
C#CCOCCOCCOCCNc1nc(N2CCN(C(=O)CCCCCCCCCCNC(=O)[C@H](CCCCN)n3cc(C[C@@H](C)CC)nn3)CC2)nc(N2CCN(C(=O)CCCCCCCCCCNC(=O)[C@H](CCCN=C(N)N)n3cc(C[C@@H](C)CC)nn3)CC2)n1 | 6.3µM* | · | · | · | · | ·
CC(=O)Nc1ccc(C2C(C)CCC3C(=O)N4C(CCC(C)[C@@H]4c4ccc(NC(C)=O)cc4)C(=O)N32)cc1 (some centres not stated) | 7%[12.8 µM] | · | · | · | -5%[17.4 µM] | -1%[17.5 µM]
O=C(CN1CCN(S(=O)(=O)c2ccc(Cl)cc2)CC1)c1ccc(O)c(O)c1 | -28% | · | 8.9µM* | · | · | ·
CCCn1c(SCC(O)c2cccc(OC)c2)nc2ccccc21 (configuration not stated) | · | · | 1%[76.3 µM] | · | · | ·
CC(=O)OCC(NC(=O)C(COCc1ccccc1)NC(=O)OC(C)(C)C)C1OC(n2ccc(=O)[nH]c2=O)C(OC(C)=O)C1OC(C)=O (configuration not stated) | -4% | · | · | · | -11% | -1%
C#CCOCCOCCOCCNc1nc(N2CCN(C(=O)CCCCCCCCCCNC(=O)[C@H](CCCCN)n3cc(CCO)nn3)CC2)nc(N2CCN(C(=O)CCCCCCCCCCNC(=O)[C@H](CCCCN)n3cc(C[C@@H](C)CC)nn3)CC2)n1 | 14µM* | · | · | · | · | ·
Cc1cccc(CNc2ncnc3ccc(-c4ccc5c(ccn5C)c4)cc23)c1 | -15% | · | · | · | · | ·
C=CCNC(=S)NN=C1CCCCCCC1 | 0% | -2 | 35µM* | 10% | -7% | 4%
CCOc1cc2c3c(c1)C1(Nc4ccccc4S1)C(=O)N3C(C)(C)CC2C (configuration not stated) | 15% | -6 | 35µM* | -7% | -1% | -2%
O=C(C1=C[C@@H](c2ccc(C(F)(F)F)cc2)C[C@@H](OCc2ccc(CO)cc2)O1)N1CCN(Cc2ccc3c(c2)OCO3)CC1 | 10µM* | -13 | -7% | · | -16% | -5%
CCC(C)NC(=O)CN(c1cc(C)cc(C)c1)S(=O)(=O)c1c(C)[nH]c(=O)[nH]c1=O (configuration not stated) | 10µM* | -10 | 7% | · | -2% | -6%
CCCc1ccc(C(=O)NNc2cccc(C)c2)cc1 | 26% | -14 | 16µM* | · | -4% | 2%
Cc1cc(Nc2c(C)n(C)n(-c3ccccc3)c2=O)n2c(nc3ccccc32)c1C#N | -12% | -13 | 14µM* | -9% | -1% | 1%
Cc1cccc(C2=N[C@@H](Cc3ccccc3)CO2)c1 | -12%[89.1 µM] | -7 | · | · | -4%[119 µM] | 26%[119 µM]
N#C/C(=N/Nc1ccc(OC(F)(F)F)cc1)C(N)=S | -11% | -4 | ? | -18% | -4% | 0%
O=C(CN1CC(=O)Oc2ccccc21)OCC(=O)c1cccc(Br)c1 | -18% | 2 | 8.8µM* | 5% | -3% | 12%
C#CCOCCOCCOCCNc1nc(N2CCN(C(=O)CCCCCCCCCCNC(=O)[C@H](CCCCN)n3cc(C)nn3)CC2)nc(N2CCN(C(=O)CCCCCCCCCCNC(=O)[C@H](CCCN=C(N)N)n3cc(C[C@@H](C)CC)nn3)CC2)n1 | 7.9µM* | · | · | · | · | ·
SMILES | N370S GC mod | GLA inh pH 4.5 | GAA glycogen | GAA inh | aGlu spleen mod | aGal spleen mod
c1ccc(C2[C@H]3CN(CC4CCCCC4)[C@H](c4ccccc4)C34CC2(c2cccnc2)C4)cc1 (some centres not stated) | 14µM* | 2 | -1% | · | 1% | 3%
Cc1[nH]c2ccccc2c1/C=N/Nc1nc2ccccc2[nH]1 | 21% | -4 | ? | · | 2% | 9%
CC(=O)C1=C(c2ccccc2)NC(=O)NC1c1ccc(O)c(O)c1 (configuration not stated) | 0% | -12 | ? | 11% | 0% | -6%
CCc1nc(-c2cc(S(=O)(=O)N3CCN(c4ccccc4OC)CC3)ccc2OC)no1 | · | · | -12%[76.3 µM] | · | · | ·
Cc1ccc(S(=O)(=O)NNc2ccccc2)cc1 | · | 1 | ? | 4% | -5% | 3%
O=C(Cc1ccccc1Nc1c(Cl)cccc1Cl)OCO/N=[N+](\[O-])N1CCCC1 | 5% | · | · | · | 6% | 9%
CC(=C/c1ccccc1)/C=N/n1c(-c2ccco2)n[nH]c1=S | 21% | -13 | 25µM* | -15% | -1% | -4%
C=C1CCN(C(Cc2ccccc2)C(=O)Nc2ccc(OC)cc2)S(=O)(=O)c2ccccc21 (configuration not stated) | 5% | · | · | · | -1% | 5%
CC(=O)Nc1ccc(Nc2nc3ccc(Cl)cc3n3cnnc23)cc1 | · | · | -14%[76.3 µM] | · | · | ·
O=C(c1csnn1)N1CCC2(CC1)CN(c1ccccn1)C2 | 23% | · | · | · | 7% | 6%
Cc1ccc(S(=O)(=O)N2CCN(CC(=O)N/N=C/c3ccc(C)o3)CC2)cc1 | -5% | -1 | -24% | ? | -9% | 7%
O=C(O)c1ccc(N/N=C/c2ccc(F)c(F)c2)cc1 | 4% | -18 | ? | 12% | -9% | 8%
NS(=O)(=O)c1ccc(NNC(=O)c2ccccc2C(=O)O)cc1 | 2% | -1 | ? | · | -12% | -1%
COc1cccc(-c2nc(NCCc3c[nH]c4ccc(OC)cc34)c3ccccc3n2)c1 | 14µM* | -2 | · | · | 2% | 8%
O=C(C1=C[C@@H](c2ccc(Br)cc2)C[C@@H](OCc2ccc(CO)cc2)O1)N1CCN(Cc2ccccc2)CC1 | 14µM* | -2 | 4% | · | 4% | 2%
CCCCn1cc(S(=O)(=O)c2ccc(OC)cc2)c(=O)c2cc(F)c(N3CCOCC3)cc21 | · | · | -5%[76.3 µM] | · | · | ·
